This passage reports sensor-assay potency score (higher = more potent) results from the OligoGym collection.
Further: reference of the scale not given here.

One experiment addresses NDUFAB1. The experiment in a line: pooled miR-30 sensor sort-seq; sequence = guide strand. The following applies: shRNA.
Turning to TAATCTACAATTTCTTGTGGAC, the sensor-assay potency score (higher = more potent) was -0.35. On to TTTACTGAAAGCTTCTCTGGGT, for which the sensor-assay potency score (higher = more potent) is 0.584.

The sequence TTCTTGTGGACACATTAACTTT yielded a sensor-assay potency score (higher = more potent) of -1.46. On the same count and under the same terms, then TGTAATCTACAATTTCTTGTGG, with 0.132. For the sequence TTACTGAAAGCTTCTCTGGGTC, the sensor-assay potency score (higher = more potent) stood at 0.337. In turn, TACAATTTCTTGTGGACACATT showed a sensor-assay potency score (higher = more potent) of -0.835. With ACAACTGTGTAACTCTACCAGG, the sensor-assay potency score (higher = more potent) is -1.08.

Regarding TACAATTTAAATACAAGTCCAT, the sensor-assay potency score (higher = more potent) was 0.341.

Another experiment concerns the target NDUFC1. The description is as above. The note with it: shRNA.
In the case of TAGATCCACAAGAAGACAGTGG, the sensor-assay potency score (higher = more potent) is 0.0941. TTTGATCGCACTGAAGGGCCGC: the sensor-assay potency score (higher = more potent) is -0.255. For the sequence TAGAACTTTGATCGCACTGAAG, the sensor-assay potency score (higher = more potent) is -1.43. In the case of TATATATTCACATATAACTTTT, the sensor-assay potency score (higher = more potent) was -0.874. In turn, TTGTACTCTAAAATATCTTCAT had a sensor-assay potency score (higher = more potent) of -0.343. The sequence TTCATTGTGTTGTTTGATGAGA came in with a sensor-assay potency score (higher = more potent) of -0.384.

Regarding TTGATCGCACTGAAGGGCCGCT, the sensor-assay potency score (higher = more potent) was -0.209. On the same count and under the same terms, the result for TTTTGTACTCTAAAATATCTTC reads -0.163. As for TTGTTTGATGAGATAGATCCAC, the sensor-assay potency score (higher = more potent) was -0.545. The sequence TAAAATATCTTCATTGTGTTGT had a sensor-assay potency score (higher = more potent) of 1.09.

On to TTTGATGAGATAGATCCACAAG, for which the sensor-assay potency score (higher = more potent) is -1.07.

TTTACAACTCAACAGATGGTGA gave a sensor-assay potency score (higher = more potent) of -0.815.

A further experiment deals with NEBL. The description is as above. The following applies: shRNA.
In the case of TTTGTACTTGACCTGACTCTGC, the sensor-assay potency score (higher = more potent) was -0.0804.

For TTGTCTTAAAAGTATCTTCTAT, the sensor-assay potency score (higher = more potent) was -0.254. Consider TAGCTGTGAAGTCAGACCCTAA, for which the sensor-assay potency score (higher = more potent) was -1.2. TTCAGGTGTATCTGCCACCGTG registered a sensor-assay potency score (higher = more potent) of -0.9. Sequence TTTATGCCAATACTTATCCAGG yielded a sensor-assay potency score (higher = more potent) of -1.28. On to ATCTCTTTTGTACTTGACCTGA, for which the sensor-assay potency score (higher = more potent) is -0.797.

The sequence TTGAATCTACATGACATGCAAC returned a sensor-assay potency score (higher = more potent) of -0.738. The same measure, in the same setting: the result for TTCATGTTGAGTGCCATCTTGC reads -0.598; that for TAGATTTGGTGAATGCTGCATT, 0.277.

Sequence TTATTTGGTCCTGACATTCTGT had a sensor-assay potency score (higher = more potent) of -0.142. For TTCAATAATAGGAACGCGCAGT, the sensor-assay potency score (higher = more potent) was -0.234. On to TACATGGCTCGGTAGGTCCTTA, for which the sensor-assay potency score (higher = more potent) was -0.857.

In another experiment the target is NEFH. The experiment is described as above. The following applies: shRNA.
TTTTCTTATCTTCAGCCTCTTC showed a sensor-assay potency score (higher = more potent) of -0.582.

TTGGTGTCTTTTTTCTCCGGTG came in with a sensor-assay potency score (higher = more potent) of -0.602. With TTCAACTTTGGATTCTTTGGGC, the sensor-assay potency score (higher = more potent) turned out to be 0.436. For the sequence TTTGGGTTTAGCGTCTTCCTTC, the sensor-assay potency score (higher = more potent) is -0.21.

Take TACCTCTGTCTTTTCTTTGGGT: the sensor-assay potency score (higher = more potent) came out at 0.0672. On to TAAGCTATCATAATTGTCCATC, for which the sensor-assay potency score (higher = more potent) is -0.916.

Sequence TTGGCTTCTTCCTTCACTGGGG returned a sensor-assay potency score (higher = more potent) of 0.0706. For the sequence TATTGCTAACAGAAATTCCTGT, the sensor-assay potency score (higher = more potent) was 0.67.
